Only some compounds are listed: those with a hit (about 7% of all), similar ones and a draw of the others.
AHR activator: AHR activators, primary screen, cell-based, luminescence, luciferase reporter, human; 320,000 compounds, 2.5% hits; activation, % at 5 µM; AHR-responsive luciferase reporter cells; AID 2796, 2010; Aryl hydrocarbon receptor (Homo sapiens), P35869; in the data active means activation above about 47%;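 further: 0% = vehicle wells and 100% = reference agonist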
ADAM17 inh: ADAM17 inhibitors, primary screen, biochemical, QFRET; Disintegrin and metalloproteinase domain-containing protein 17 (Homo sapiens), P78536; recombinant ADAM17, EDANS/DABCYL FRET peptide cleavage; inhibition, % at 6.95 µM; 370,000 compounds, 0.83% hits;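 active means inhibition above the mean of compounds lying between control limits plus 3 SD, set per campaign, cut at about 8.5% in these data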;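 further: 0% = DMSO-only wells as the low control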
Target sequence (P78536 215-824 limits assumed): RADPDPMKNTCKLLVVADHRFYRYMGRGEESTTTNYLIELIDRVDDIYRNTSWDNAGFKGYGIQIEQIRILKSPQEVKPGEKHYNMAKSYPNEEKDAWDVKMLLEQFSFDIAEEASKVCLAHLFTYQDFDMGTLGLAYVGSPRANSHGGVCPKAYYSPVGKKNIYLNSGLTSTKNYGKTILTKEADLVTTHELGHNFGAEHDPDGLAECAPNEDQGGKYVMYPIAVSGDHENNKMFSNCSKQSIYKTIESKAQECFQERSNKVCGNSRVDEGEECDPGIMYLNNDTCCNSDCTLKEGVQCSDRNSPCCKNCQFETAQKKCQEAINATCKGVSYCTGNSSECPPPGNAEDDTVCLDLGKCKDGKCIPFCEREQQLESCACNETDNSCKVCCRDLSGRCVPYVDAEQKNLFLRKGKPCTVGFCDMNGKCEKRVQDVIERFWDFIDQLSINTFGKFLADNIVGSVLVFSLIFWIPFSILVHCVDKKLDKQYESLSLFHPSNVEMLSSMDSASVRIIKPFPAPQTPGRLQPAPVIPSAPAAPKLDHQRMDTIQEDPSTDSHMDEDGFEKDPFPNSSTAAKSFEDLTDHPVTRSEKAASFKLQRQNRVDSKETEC
NR3A LBD binder: binders of NR3A ligand-binding domain, primary screen, biophysical, differential scanning fluorimetry, uHTS | AID 1259313, 2017 | Tm shift relative to glycine control, % at 25 µM | NR3A LBD differential scanning fluorimetry, Tm shift; 0% = protein alone, 100% = glycine-bound protein | Glutamate receptor ionotropic, NMDA 3A (GRIN3A) ligand-binding domain | 340,000 compounds, 2.5% hits;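 active means melting temperature shift of at least 10% of the positive control shift, at one fixed dose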
proKLK7 act: proKLK7 zymogen activators, primary screen, biochemical, fluorescence intensity; purified proKLK7, EDANS-DABCYL substrate fluorescence; 100% is mature enzyme control, 0% vehicle; activation, % at 7 µM; 370,000 compounds, 0.9% hits; AID 652039, 2013;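 active means activation above the mean of all tested compounds plus 3 SD, computed per campaign excluding outliers beyond control limits, cut at about 13% in these data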
ADAM10 inh: human ADAM10 inhibitors, primary screen, biochemical, QFRET, HTS; Disintegrin and metalloproteinase domain-containing protein 10 (Homo sapiens), O14672; recombinant ADAM10, EDANS/DABCYL FRET peptide cleavage, 3 h; inhibition, % at 7 µM; 370,000 compounds, 0.62% hits; AID 720582, 2013;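 active means inhibition above a per-campaign cutoff equal to the mean of compounds falling between control-based bounds plus 3 SD, cut at about 20% in these data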;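 further: 0% = DMSO wells while the 100% control is not disclosed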
rCAG binder-1: binders of r(CAG) RNA repeats, primary screen, biochemical, fluorescence; 370,000 compounds, 1.3% hits; inhibition, % at 3 µM; r(CAG) RNA repeat, TO-PRO-1 dye displacement fluorescence;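 active means inhibition above the plate cutoff, the mean of all test compounds on that plate plus 3 SD, cut at about 35% in these data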;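 further: 0% = DMSO alone and 100% = 100 µM mitoxantrone as full dye displacement; higher means more dye released from RNA so lower well fluorescence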
rCAG binder conf: small molecules binding CAG repeat RNA – biochemical, fluorescence, confirmation; shares compounds with rCAG binder-1; r(CAG) RNA repeat, TO-PRO-1 dye displacement fluorescence; inhibition, % at 3 µM; 4,300 compounds, 70% hits;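 active means inhibition above a per-plate cutoff, the mean inhibition of sample wells plus 3 SD, cut at about 35% in these data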;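 further: loss of TO-PRO-1 fluorescence as compound displaces dye from 1x1 AA loop RNA; 0% = DMSO only wells and 100% = 100 µM mitoxantrone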
DNA CAG counter: displacement of TO-PRO-1 from CAG DNA duplex, counter-screen for rCAG RNA repeat binder project, biochemical, fluorescence, TO-PRO-1 dye, d(CAG) DNA oligo | shares compounds with rCAG binder-1 | d(CAG) DNA oligo TO-PRO-1 dye displacement | inhibition, % at 3 µM | 4,300 compounds, 94% hits;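 active means inhibition above its plate's cutoff, the mean test-well inhibition plus 3 SD, cut at about 4.8% in these data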;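 further: 0% = DNA dye mix with DMSO and 100% = 100 µM mitoxantrone; hits displace the dye from DNA and so lower well fluorescence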
dCAG dye DR: inhibitors of DNA CAG/GTC TO-PRO-1 complex, dose response, counter-screen for rCAG RNA repeat binder project, biochemical, fluorescence, TO-PRO-1 dye; shares compounds with rCAG binder-1; DNA CAG/GTC duplex TO-PRO-1 dye displacement fluorescence; IC50, µM; 250 compounds, 20% hits; AID 686960, 2013; in the data active means IC50 below about 10 µM
dCAG TOPRO ctr: TO-PRO-1 dye complex inhibitors on d(CAG) DNA, dose response, counter-screen, biochemical, fluorescence, late stage; IC50, µM; d(CAG) DNA duplex TO-PRO-1 dye displacement; 30 compounds, 80% hits; AID 720649, 2013; shares compounds with rCAG binder-1
rCAG binder-2: molecules binding r(CAG) RNA repeats, late stage dose response, late-stage follow-up, biochemical, fluorescence, dose response, powder samples; 30 compounds, 100% hits; IC50, µM; shares compounds with rCAG binder-1; r(CAG) RNA TO-PRO-1 dye displacement
Starred values were filed as active, the others as inactive; i = inactive; / = not tested or not shown. Unless noted, how the calls were made is not given here.

SMILES | AHR activator | ADAM17 inh | NR3A LBD binder | proKLK7 act | ADAM10 inh | rCAG binder-1 | rCAG binder conf | DNA CAG counter | others
Cc1ccc(COC[C@H](CC(C)C)N2CCN(C(=O)c3cccc(C(F)(F)F)c3)CCC2=O)cc1 | / | 3 | / | 0 | -2 | -1 | / | /
Cc1cc(NS(=O)(=O)c2ccc(NC(=O)CSc3nnc(-c4ccco4)n3-c3ccc(Cl)cc3)cc2)nc(C)n1 | / | -1 | / | 0 | -5 | 46* | 33 | 12*
O=C1C=C(c2cccc3c2Oc2ccccc2S3)C[C@@H](c2ccc3c(c2)OCO3)C1 | / | -1 | / | -1 | -1 | 7 | / | /
COC(=O)C1=COC(OC2OC(CO)C(O)C(O)C2O)C2C(C)CC(=O)C12 (stereo not given) | / | 0 | / | 1 | -1 | 0 | / | /
CCOc1ccc(C(=O)Oc2cc(C)[nH]c(=O)c2[N+](=O)[O-])cc1 | -4 | -2 | 1 | -1 | -10 | 74* | 0 | -1
O=C(NCc1ccco1)Nc1c(Cl)cc(Cl)cc1Cl | / | -3 | / | 0 | 3 | 2 | / | /
Cn1c(=O)c2cc(S(=O)(=O)N3CCN(c4ccc(F)cc4)CC3)ccc2n(C)c1=O | / | 3 | / | 0 | -4 | 1 | / | /
CCC(C)(C)c1ccc(Oc2cccc(C(=O)O)c2)cc1 | 4 | -2 | 4 | 0 | -3 | 39* | 29 | 3
Cc1ccc(C2(C)NC(=O)N(CC(=O)c3ccc4c(c3)OCCO4)C2=O)cc1 (stereo not given) | 1 | -2 | -2 | 0 | -15 | 6 | / | /
COc1cc(/C=C2/C(=O)NN(c3cccc(Cl)c3)C2=O)cc(OC)c1O | 1 | 2 | -3 | 1 | 0 | 50* | 14 | 6.8*
CC(=O)N1c2cc(S(=O)(=O)N3CCN(c4ccccc4F)CC3)c(Br)cc2CC1C (stereo not given) | / | 6 | / | 0 | 12 | 2 | / | /
Cc1ccc(S(=O)(=O)Oc2ccc(C3C4=C(CCCC4=O)OC4=C3C(=O)CCC4)cc2)cc1 | 3 | -3 | 0 | 0 | 4 | 3 | / | /
COC(=O)[C@]12C[C@H](CC(=O)NCc3cccc4ccccc34)C(=O)N(Cc3ccc4c(c3)OCO4)C1=C[C@H](C(C)C)O[C@@H]2C1CC1 | / | 3 | / | 0 | 12 | 8 | / | /
O=c1ccc2ccc(OCCOc3cccc(Cl)c3)cc2o1 | -6 | -107 | -15 | -8 | -330 | 0 | / | /
CC(=O)c1ccc(S(=O)(=O)N(C)CCCC(=O)NCc2ccc3c(c2)OCO3)cc1 | / | -14 | -3 | 0 | -5 | 0 | / | /
Cc1ccnc(NS(=O)(=O)c2ccc(NC(=O)c3cc(-c4ccccc4)nc4ccccc34)cc2)n1 | 10 | 1 | -4 | 0 | -4 | 45* | 56* | 16*
Cc1cc(/C=C2\C(=N)N3N=C(c4ccco4)SC3=NC2=O)c(C)n1Cc1ccccc1 | -1 | -2 | -1 | 0 | 1 | 59* | 69* | 30* | dCAG dye DR=i
Cc1cc(C)c2nc(NNC(=O)c3cc(=O)c4ccccc4o3)sc2c1 | 46 | -4 | 2 | 0 | -23 | 73* | 82* | 49*
O=C(NC(=S)Nc1ccc(S(=O)(=O)Nc2nccs2)cc1)c1ccccc1 | 3 | 0 | -22 | 0 | 9 | 41* | 37* | 8.9*
O=C(CSc1n[nH]c(-c2ccc(S(=O)(=O)N3CCCCC3)cc2)n1)Nc1nccs1 | 0 | -26 | -4 | -3 | -83 | 39* | 36* | 9.0*
COC(=O)c1sc(SC)c(S(=O)(=O)C(C)C)c1N/N=C(\C#N)C(=O)c1ccccc1 | 2 | 2 | -12 | -1 | 2 | 52* | 71* | 22* | dCAG dye DR=4.3*
CCOC(=O)CC[C@@H]1CC[C@]2(CCCN(S(=O)(=O)c3ccccc3)C2)O1 | / | -3 | / | 0 | -5 | 0 | / | /
O=C(CCN1C(=O)/C(=C/c2cccs2)SC1=S)Nc1cccc(C(=O)O)c1 | 2 | -4 | -10 | 0 | 6 | 60* | 52* | 18*
COc1ccc(-c2cc(C(=O)NNC(=S)NC(=O)c3c(-c4ccccc4)noc3C)[nH]n2)cc1 | 0 | 0 | -3 | 0 | 6 | 70* | 75* | 33* | dCAG dye DR=i;dCAG TOPRO ctr=i;rCAG binder-2=0.99*
CCc1cc(=O)oc2c3c(cc(OCC(=O)NCc4ccncc4)c12)OC(C)(C)CC3 | 13 | i | 0 | 6 | i | -6 | / | /
SMILES | AHR activator | ADAM17 inh | NR3A LBD binder | proKLK7 act | ADAM10 inh | rCAG binder-1 | rCAG binder conf | DNA CAG counter | others
C#CCN1C(=O)S/C(=C\c2ccc(-c3ccc(C(=O)O)cc3C)o2)C1=O | 5 | -9 | -1 | 0 | -14 | 48* | 43* | 16*
NC(=O)c1sc(-c2ccsc2)cc1NS(=O)(=O)c1ccc(C(F)(F)F)cc1 | 5 | 0 | 9 | 0 | 7 | 56* | 77* | 30* | dCAG dye DR=7*;dCAG TOPRO ctr=4.4*;rCAG binder-2=1.5*
COc1ccccc1NC(=O)CSc1sc2c(O)cc(=O)[nH]c2c1C#N | 25 | 1 | -4 | -1 | 6 | 52* | 18 | 8.2*
CCc1nnc(NS(=O)(=O)c2ccc(NC(=S)NC(=O)c3ccc(Br)cc3)cc2)s1 | 0 | -2 | -11 | 0 | 3 | 83* | 80* | 49*
COc1ccc(C(=O)/C=C(\Nc2ccc(F)cc2)c2ccc(OC)cc2OC)c(OC)c1 | / | -4 | / | 0 | -4 | 7 | / | /
CCOC(=O)[C@@]12CCCC3=C1N(CCC3)C(=O)[C@H]2CC(=O)NCC12CC3CC(CC(C3)C1)C2 | / | -4 | / | 0 | -3 | 0 | / | /
